Measurements as given in PubChem BioAssay (NCI).
Compounds without any hit were thinned out: in the full panel of roughly 79,000, 15% have a hit. No stated cut-off is given here; in the data, active means growth inhibition above about 70%; inactive means the rest.

What was measured:
[1] = NCI Yeast Anticancer Drug Screen. Data for the rad50 strain (AID 155);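 further: 0% = growth of vehicle-only cultures of the same strain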; settings: S. cerevisiae rad50 strain growth inhibition; at 50.0 µM; hits give high values
How it was run: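 Readout: growth inhibition relative to vehicle-treated cultures. Compound exposure was carried out in a genetically defined yeast strain deficient in DNA damage repair.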

[2] = NCI Yeast Anticancer Drug Screen. Data for the mec2-1 strain (AID 157); settings: S. cerevisiae mec2-1 strain, at 50.0 µM, hits give high values
How it was run: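 Readout is yeast growth inhibition, normalised to vehicle-treated controls, in the mec2-1 strain exposed to compound.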

[3] = NCI Yeast Anticancer Drug Screen. Data for the sgs1 mgt1 strain (AID 161);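 further: 0% = growth of cultures given vehicle only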; settings: S. cerevisiae sgs1 mgt1 strain, at 50.0 µM, hits give high values
How it was run: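 This yeast growth screen uses a strain with defined DNA-repair lesions; compound-treated growth is compared with vehicle-treated growth.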

[4] = NCI Yeast Anticancer Drug Screen. Data for the cln2 rad14 strain (AID 165);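 further: 0% = growth equal to vehicle treated cultures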; settings: S. cerevisiae cln2 rad14 strain, at 50.0 µM, hits give high values
How it was run: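 Relative to vehicle controls, growth inhibition of compound-treated cln2 rad14 yeast was recorded.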

[5] = NCI Yeast Anticancer Drug Screen. Data for the bub3 strain (AID 167); settings: S. cerevisiae bub3 mutant strain, at 50.0 µM, hits give high values
How it was run: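 Readout: yeast growth inhibition, expressed relative to vehicle-only wells. The test organism is a mutant strain from a panel with lesions in DNA repair or checkpoint genes.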

[6] = NCI Yeast Anticancer Drug Screen. Data for the mlh1 rad18 strain (AID 175); settings: S. cerevisiae mlh1 rad18 strain growth inhibition; at 50.0 µM; hits give high values
How it was run: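 Test agents were incubated with a yeast strain of defined genotype (DNA damage repair defect). Inhibition of growth was derived by comparison with vehicle-exposed cultures.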

Measured: growth inhibition

Nc1ccnc(Sc2ncccc2[N+](=O)[O-])n1
inactive: [1] 1.2% | [2] -8.15% | [3] -5.75% | [4] -47.8% | [5] 7.8% | [6] 1.3%

CCOP(=O)(OCC)C1C(C)N1C(=O)Nc1ccccc1 (stereo unspecified)
inactive: [1] 1.4% | [2] -4.15% | [3] -8.1% | [4] 5% | [5] -11.7% | [6] -17.4%

CC(C)S(=O)(=O)c1s[nH]c(=O)c1-c1ccccc1
inactive: [1] -14.9% | [2] -0.1% | [3] 12.2% | [4] 5.75% | [5] -4.15% | [6] -1.2%

COC1OC(CO)C(O)C(NC(=O)[C@H](Cc2ccccc2)NC(=O)OCc2ccccc2)C1O (stereo partly specified)
inactive: [1] 16.6% | [2] 0.75% | [3] 0.95% | [4] 8.65% | [5] 0.45% | [6] 14%

O=C1c2ccccc2C(=O)N1CCn1nc(-c2ccccc2)cc(-c2ccccc2)c1=O
inactive: [1] 1.85% | [2] -2.35% | [3] -25.5% | [4] 7.9% | [5] 39% | [6] -8.6%

NCCCNCCCCN1CCOC1=O
inactive: [1] 2.8% | [2] 1.65% | [3] -3.1% | [4] -6.6% | [5] -11.3% | [6] -17.9%

CC1OCOC1C1OCOCC1OC(=O)c1ccccc1 (stereo unspecified)
inactive: [1] -5.6% | [2] -5.5% | [3] -15.2% | [4] -14.8% | [5] 25.2% | [6] -5%

CCOC(=O)c1c(C)c(C(C)=O)c2ccccn12
inactive: [1] -18.2% | [2] -17.4% | [3] -19.9% | [4] -26.6% | [5] 5.4% | [6] -2.7%

CCCCCCC(=O)c1ccco1
inactive: [1] 2.4% | [2] -18.6% | [3] -1.05% | [4] 14.9% | [5] -1.75% | [6] -11.8%

C/C(=N\N=C(N)N)c1ccc(NC(=S)Nc2ccccc2)cc1
inactive: [1] 5.4% | [2] 3.85% | [3] 26.2% | [4] -19.9% | [5] 3.5% | [6] 9.5%

c1ccc(C2=C(c3ccccc3)C2c2ccccc2)cc1
inactive: [1] 10.8% | [2] -8.95% | [3] -4.5% | [4] -21.1% | [5] -2.15% | [6] 7.15%

OC1(C(O)(c2ccc(-c3ccccc3)cc2)c2ccc(-c3ccccc3)cc2)CCCCC1
inactive: [1] -11% | [2] -7.85% | [3] -34% | [4] -14.6% | [5] -26.4% | [6] -0.5%

c1ccc2c(OCCSCCCCCCCCCCSCCOc3cccc4ccccc34)cccc2c1
inactive: [1] 18.9% | [2] -5.55% | [3] -2.25% | [4] 7.75% | [5] -3.6% | [6] -9.25%

Cc1cccc2c1C1c3ccccc3C(=O)CC1CC2=O (stereo unspecified)
inactive: [1] 14.9% | [2] 30% | [3] 22.9% | [4] 25.7% | [5] 11% | [6] 35.2%

CN1CC(=O)N(C(=O)c2ccccc2)C1=N
inactive: [1] -6.6% | [2] -17.2% | [3] -6.4% | [4] -17.9% | [5] -2.15% | [6] 9.55%

O=NC1C(Cl)C2CC1C1COCC21 (stereo unspecified)
inactive: [1] -16% | [2] -9.55% | [3] -9.05% | [4] -30.1% | [5] 1% | [6] -7.05%

CNC(=O)OCc1c(COC(=O)NC)c(-c2ccc(S(=O)(=O)c3ccccc3)cc2)n(C)c1C
inactive: [1] -5.85% | [2] -3.85% | [3] -1.95% | [4] -2.7% | [5] -16.4% | [6] -42.6%

[O-]c1on[n+]2c1c(Nc1ccc(Cl)cc1)nc1ccccc12
inactive: [1] -31.1% | [2] -28% | [3] -22.3% | [4] -21.2% | [5] -36.5% | [6] -39.5%

CCc1cccc(C)c1N1C(=O)C(=O)C(c2nc3ccccc3o2)C(=O)C1=O
inactive: [1] 33.8% | [2] 17.9% | [3] 19.7% | [4] 16% | [5] -4.55% | [6] 34.5%

COc1ccc([N+](=O)[O-])c2c1CONC2c1c(CO)cnc(C)c1O (stereo unspecified)
inactive: [1] 35.1% | [2] -12.2% | [3] 27.2% | [4] -22.4% | [5] 5.3% | [6] -2.7%

CC(C)C[N+](=O)[O-]
inactive: [1] -23.4% | [2] -21.1% | [3] -4.05% | [4] -12.7% | [5] -1.25% | [6] 11.3%

Cc1cc(Sc2ccc(Cl)cc2)nc(Sc2ccc(Cl)cc2)c1C#N
inactive: [1] 7.6% | [2] -30.5% | [3] -27.9% | [4] -20.6% | [5] -10.7% | [6] -26.9%

O=C(c1ccccc1)C1C=CC=CN1Cc1ccccc1S(=O)(=O)O (stereo unspecified)
inactive: [1] 13.5% | [2] 0.6% | [3] -3.95% | [4] 3% | [5] 1.75% | [6] -19.2%

CC1(C)CS(=O)(=O)C(=O)N1CCC(=O)O
inactive: [1] 9.8% | [2] 15.4% | [3] 7.8% | [4] 3.85% | [5] 6.45% | [6] 24.9%

O=C1C2=C(c3ccccc31)C(c1ccccc1Cl)N1C(=O)CSC1=N2 (stereo unspecified)
inactive: [1] 67.9% | [2] 50.2% | [3] 53.5% | [4] 48.6% | [5] 53.8% | [6] 60%

Nc1cc(=O)[nH]c2ncnn12
inactive: [1] 18.2% | [2] -12% | [3] 2.4% | [4] 6.2% | [5] 4% | [6] 20.1%

O/N=C1/C(=C/c2ccc(F)cc2)CCCC1C(NO)c1ccc(F)cc1 (stereo unspecified)
inactive: [1] -3.9% | [2] -22.1% | [3] -8.05% | [4] 3.35% | [5] -6% | [6] -17.7%

CCOC(=O)C(CO)NC(=O)c1cnc2ccccc2c1 (stereo unspecified)
inactive: [1] 16.4% | [2] 1.65% | [3] 13.1% | [4] -29.8% | [5] -30.4% | [6] 12.8%

CCc1c(CBr)c(=O)[nH]c2ccccc12
inactive: [1] 8.7% | [2] -8.1% | [3] -10.8% | [4] 0.9% | [5] 1.3% | [6] 2.55%

O=C1c2ccccc2C(=O)N1CC1CC(S(=O)(=O)c2ccccc2)=NO1 (stereo unspecified)
inactive: [1] -1.8% | [2] -15.2% | [3] -0.4% | [4] -0.4% | [5] -7.6% | [6] 5%

CN(C)CCCOC(=O)C(O)(Cc1ccccc1)C1CC1 (stereo unspecified)
inactive: [1] 10.7% | [2] 15.4% | [3] 6.25% | [4] 5.35% | [5] 28.6% | [6] 15.1%

CC1(C(=O)O)CCCC2(C)c3ccc(O)cc3CCC12 (stereo unspecified)
inactive: [1] 37% | [2] 29.9% | [3] 61.2% | [4] -3% | [5] 61.1% | [6] 45%

CC(=O)OCC1OC(Nc2[nH]c(=O)n(C)c(=O)c2C=O)C(OC(C)=O)C(OC(C)=O)C1OC(C)=O (stereo unspecified)
inactive: [1] 2.5% | [2] 9.4% | [3] 6.7% | [4] 9.15% | [5] -0.4% | [6] 3.95%

Nc1cccc2ccc(S(=O)(=O)O)cc12
inactive: [1] -3.05% | [2] -9% | [3] -24.4% | [4] -13.8% | [5] -9.9% | [6] 8.85%

CCOC(=O)C(CN)c1ccccc1 (stereo unspecified)
inactive: [1] -9.15% | [2] -9.5% | [3] 8.1% | [4] -32.9% | [5] -1.25% | [6] 3.6%

O=C(Oc1ccc(Cl)cc1)c1ccccc1
inactive: [1] 25.3% | [2] -2.1% | [3] -1.65% | [4] 2.25% | [5] -7.75% | [6] -25.6%

CC(C)(C)c1cc(CCCCCCCC2(CCCCCCCc3cc(C(C)(C)C)cc(C(C)(C)C)c3)OC(COCCOCCCCCC#N)C(COCCOCCCCCC#N)O2)cc(C(C)(C)C)c1 (stereo unspecified)
inactive: [1] 24.6% | [2] -6.5% | [3] -1.5% | [4] -18% | [5] 0% | [6] 9.6%

CC(=O)c1sc(Nc2nnc(-c3ccc(-c4nnc(Nc5nc(C)c(C(C)=O)s5)o4)cc3)o2)nc1C
inactive: [1] 3.15% | [2] -14.3% | [3] -25% | [4] 6.4% | [5] -3.05% | [6] 3.05%

COC(=O)c1c(OC)cc2cc3c(c(O)c2c1C)C(=O)C1(O)C(=O)C=C(OC)C(OC(=O)CC(C)N)=C1C3=O (stereo unspecified)
inactive: [1] 26.1% | [2] 1.05% | [3] 24.2% | [4] 25.9% | [5] 22.9% | [6] 33%

COc1ccc2c(N=[N+]=[N-])cc(C)nc2c1
inactive: [1] -42.2% | [2] -1.45% | [3] -16.9% | [4] -57.5% | [5] 1.55% | [6] 20.4%

Cn1c(=O)cc2[nH]c3ccccc3n2c1=O
inactive: [1] 9.5% | [2] 22.4% | [3] -10% | [4] -5.7% | [5] 4.6% | [6] -19.7%
